Out of some 380,000 compounds screened, about 4,000 (1.1%) were called active. Not shown: some 3% with an inconclusive outcome. Only a selection was taken, and actives are over-represented in it overall. A number with no mark means an inactive call. Calls come from the whole dose curve; as a rule, active = well fitted activation curve with a large enough effect; inconclusive = small, poorly fitted or top-dose-only effect; inactive = no such curve, though single readings can be large or run the other way.
Potency is the fitted concentration of half-maximal effect.

The test is described as follows: qHTS Assay to Identify Small Molecule Activators of BRCA1 Expression. Note: nearly all actives have a fitted effect of over 80% in size. The note with it: MCF7-BRCA1-FFLuc reporter, luminescence, 48 h; series mostly up to 46.1 µM; activation: at the top concentration. The procedure, abridged: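 MCF7 cells carrying a BRCA1-firefly luciferase reporter (2000 cells/well, phenol-red free MEM) were attached for 2 h at 37 °C, then given compounds for 48 h. Luminescence was read 15 min after luciferase reagent; activity normalized to genistein (10 microM) and DMSO.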
For `Cc1c(NC(=O)Nc2cccc([N+](=O)[O-])c2)c(=O)n(-c2ccccc2)n1C`, the “activation” value is 0%. The same measure, in the same setting: as for `Cc1ccc(CNS(=O)(=O)c2ccc(C(=O)N(C)C)s2)cc1`, the figure is -1.32%; as for `O=C1O/C(=C\c2ccc(O)cc2)C(O)=C1c1ccc(O)cc1`, 13.3%; as for `Cc1cc(NC(=O)CC(C)C)cc(-c2nc3ncccc3o2)c1O`, -5.81%. As to `O=C(/C=C/c1ccc(N2CCOCC2)cc1)c1ccccc1`, the Potency is 3.16 µM (active). With `COc1cccc(C(=O)Nc2ccc3nc4n(c(=O)c3c2)CCCCC4)c1`, the Potency was 4.47 µM (active). `CCOc1ccc(CNC(=O)c2ccc3c(c2)nnn3C2CCCC2)cc1`: the “activation” value is 8.43%. The same measure, in the same setting: for `Cc1ccc(-c2nc3ccccn3c2Nc2ccc(F)cc2)o1` the value was 23.2%; for `CC(=O)c1cccc(NC(=O)[C@@H](NC(N)=O)C(C)C)c1`, -13.3%; for `Cc1ccc(S(=O)(=O)c2c(Nc3cccc(Cl)c3)sc(C(=O)c3ccc4c(c3)OCO4)c2N)cc1`, -20.3%.

Turning to `COc1ccc(N=C(C)c2sc3ccccc3c2O)cc1`, the Potency was 5.01 µM (active). As for `CCc1ccc(OCCCn2c(CCCNC(=O)C3CCCCC3)nc3ccccc32)cc1`, the “activation” value is 9.55%. For the compound `Cc1ccc(NC(=O)c2ccco2)cc1`, the Potency is 7.94 µM (active). As to `COC(=O)[C@H](Cc1ccccc1)NC(=O)Nc1ccc(S(N)(=O)=O)cc1`, the “activation” value is -8.89%. On the same count and under the same terms, as for `Cn1c(=O)c2c(-c3ccccc3Br)n(Cc3ccccc3)cc2n(C)c1=O`, the figure is -2.04%; as for `C/C(=N\NC(=S)NC1CCCCC1)c1ccc(C)o1`, 41.7%. As to `O=C(CSc1nnc(-c2c[nH]c3ccccc23)o1)c1ccccc1`, the Potency was 12.6 µM (active). Take `COCCn1c(SCC(=O)c2cc(C)ccc2C)nc2cc(C(=O)NC3CCCC3)ccc2c1=O`: the “activation” value is 8.48%. Same read-out and setting: for `COCCNC(=O)c1ccc2c(c1)N=C(C)c1cc(C)ccc1S2` the value was -66.9%.

`CC1CCN(CC(=O)c2c[nH]c3ccccc23)CC1`: the “activation” value was 6.76%. Take `O=C(Nc1cccc([N+](=O)[O-])c1)N1CCc2ccccc2C1`: the Potency is 10 µM (active).

For the compound `Cn1c(=O)c2c(nc(NCCc3ccccc3)n2Cc2ccccc2Br)n(C)c1=O`, the “activation” value is 11.3%. The same measure, in the same setting: as for `CC(=O)c1ccc(NC(=O)c2cc(-c3cccs3)on2)cc1`, the figure is 67.3%; as for `O=C(Nc1c(-c2ccc(F)cc2)nc2ccccn12)c1cccc(F)c1`, -21.3%; as for `O=C(NCc1ccccc1)C1CCN(S(=O)(=O)c2ccc3[nH]c(=O)ccc3c2)CC1`, -1.38%.

As to `COc1ccc(Cl)cc1N(C)C(=O)c1cc2c(=O)oc3ccc(C)cc3c2s1`, the “activation” value is 12.6%. As for `COc1cccc(NC(=O)N(Cc2cn(C)c3ccccc23)C2CCCCCC2)c1`, the “activation” value was -54.9%. As for `O=C(Nc1ccc(Cl)cc1)c1cnn2c1NC(=C1CC1)C=C2C(F)F`, the “activation” value is -8.62%. On to `Cc1sc2ncn(CC(=O)N3CCN(c4ccc(F)cc4)CC3)c(=O)c2c1S(=O)(=O)N1CCN(c2ncccn2)CC1`, for which the “activation” value was -7.16%.

The values are drawn from PubChem BioAssay AID624202 (National Center for Advancing Translational Sciences (NCATS), 2012).
